According to the supplement of paper PMC3545927:
Some of the results follow. How many sequences the whole screen found active is unknown.

B1: HC794 (peptide)
chain: CAYMSKAHGIAGNASASA
B2: HC472 (peptide)
chain: CANYTIFKIRAGNASASA
B3: HC2325 (peptide)
chain: CAELPCHRPSAGNASASA
B4: HC2368 (peptide)
chain: CAEVPCHWPSAGNASASA
B5: HC119 (peptide)
chain: CAVVCCQMSYAGNASASA
B6: HC686 (peptide)
chain: CADKNQVEGEAGNASASA
B7: HC1159 (peptide)
chain: CAAKLMPQLPAGNASASA
B8: HC575 (peptide)
chain: CALTLSPYYKAGNASASA
B9: FS-462 (peptide)
chain: CALVRRRRRYAGNASASA
B10: FS-1237 (peptide)
chain: CAMNSRKGRYAGNASASA
B11: FS-1032 (peptide)
chain: CALTLRMRRYAGNASASA
B12: HC1557 (peptide)
chain: CAAHDGAGKRAGNASASA
B13: HC1790 (peptide)
chain: CAVEMEECSQAGNASASA
B14: HC1921 (peptide)
chain: CATTPCSGNWAGNASASA
B15: HC1238 (peptide)
chain: CAPVGSQLPCAGNASASA
B16: HC183 (peptide)
chain: CAGVRATRKTAGNASASA
B17: HC2424 (peptide)
chain: CAIREVPCHRAGNASASA
B18: HC709 (peptide)
chain: CAVIQMYTNVAGNASASA
B19: FS-2638 (peptide)
chain: CARAKRRWAPAGNASASA
B20: FS-2884 (peptide)
chain: CARAKRPLMVAGNASASA
B21: FS-2894 (peptide)
chain: CARAYRSSMRAGNASASA
B22: FS-1991 (peptide)
chain: CARAKRAFLPAGNASASA
B23: FS-3241 (peptide)
chain: CARAKRTTKRAGNASASA
B24: FS-2637 (peptide)
chain: CARAKRRAIRAGNASASA
B25: FS-2634 (peptide)
chain: CARAKREEKKAGNASASA
B26: HC790 (peptide)
chain: CAAATLGFGAAGNASASA
B27: FS-2636 (peptide)
chain: CARAKRKVTRAGNASASA
B28: FS-2886 (peptide)
chain: CARAKRRGGGAGNASASA
B29: FS-2902 (peptide)
chain: CARDGRKVTVAGNASASA
B30: HC1411 (peptide)
chain: CANLLSVEEAAGNASASA
B31: FS-2688 (peptide)
chain: CARKGRSQSVAGNASASA
B32: FS-3222 (peptide)
chain: CARKNRSFYAAGNASASA
B33: FS-1960 (peptide)
chain: CARKRRPYGSAGNASASA
B34: FS-1731 (peptide)
chain: CARKNRSQIVAGNASASA
B35: FS-3159 (peptide)
chain: CARKNRSTASAGNASASA
B36: FS-1902 (peptide)
chain: CARKGRSYGSAGNASASA
B37: HC2177 (peptide)
chain: CAESVTSTWVAGNASASA
B38: HC527 (peptide)
chain: CASCLWMMLLAGNASASA
B39: HC1402 (peptide)
chain: CAHYQDVLKEAGNASASA
B40: FS-933 (peptide)
chain: CAIRRRTQRCAGNASASA
B41: FS-1543 (peptide)
chain: CALSRRRVRCAGNASASA
B42: FS-458 (peptide)
chain: CALRERPVRCAGNASASA
B43: FS-481 (peptide)
chain: CAQRQRSVRCAGNASASA
B44: FS-34 (peptide)
chain: CAINRRTGRPAGNASASA
B45: FS-482 (peptide)
chain: CAQRSRQVRCAGNASASA
B46: HC1422 (peptide)
chain: CAYGAKDVRCAGNASASA

Biological target: furin, P09958
Experiment: furin cleavage Z-score vs untreated control; higher = more cleavage, active = 3.5 or more, inactive = 1 or less, 8 variable residues between constant flanks
How it was run: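 In 50 mM HEPES pH 7.5 with CaCl2 and NaCl, purified furin was incubated with bead-anchored 8-mer peptide–cDNA fusions at 1:10 enzyme:substrate in 0.01 ml. Incubation times were 7.5, 15 and 30 min. DNA set free by cleavage was adapter-tagged by PCR and sequenced, with read counts taken as abundance. Log counts relative to furin-free reactions, after lowess adjustment and median absolute deviation scaling, form the cleavage Z-score.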

Sequence of furin, P09958 (P09958 whole entry): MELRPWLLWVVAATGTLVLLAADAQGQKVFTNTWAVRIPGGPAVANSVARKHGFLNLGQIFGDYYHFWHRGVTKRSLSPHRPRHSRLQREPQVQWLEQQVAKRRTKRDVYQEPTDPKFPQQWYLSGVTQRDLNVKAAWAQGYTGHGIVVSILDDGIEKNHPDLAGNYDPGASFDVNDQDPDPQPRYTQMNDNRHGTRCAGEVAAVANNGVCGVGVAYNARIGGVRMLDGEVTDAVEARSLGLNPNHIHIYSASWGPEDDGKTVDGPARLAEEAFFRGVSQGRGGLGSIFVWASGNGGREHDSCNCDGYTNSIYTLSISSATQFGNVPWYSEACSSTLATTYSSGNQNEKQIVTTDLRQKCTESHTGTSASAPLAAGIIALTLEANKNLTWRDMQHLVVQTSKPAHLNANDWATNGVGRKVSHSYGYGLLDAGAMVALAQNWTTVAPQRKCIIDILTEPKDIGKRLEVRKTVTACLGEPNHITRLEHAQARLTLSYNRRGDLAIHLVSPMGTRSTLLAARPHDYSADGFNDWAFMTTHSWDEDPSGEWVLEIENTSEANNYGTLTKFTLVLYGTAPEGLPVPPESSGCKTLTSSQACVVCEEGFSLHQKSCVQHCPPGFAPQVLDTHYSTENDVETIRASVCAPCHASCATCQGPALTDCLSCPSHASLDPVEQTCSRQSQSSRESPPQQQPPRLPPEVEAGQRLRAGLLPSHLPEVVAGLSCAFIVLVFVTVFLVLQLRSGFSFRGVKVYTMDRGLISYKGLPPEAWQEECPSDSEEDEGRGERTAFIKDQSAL

Sequence | furin cleavage Z-score (7.5 min) | furin cleavage Z-score (15 min) | furin cleavage Z-score (30 min)
B1 | -0.614 (inactive) | -0.299 (inactive) | 0.089 (inactive)
B2 | -0.135 (inactive) | 0.367 (inactive) | -0.43 (inactive)
B3 | 0.967 (inactive) | -0.4 (inactive) | 0.0984 (inactive)
B4 | -0.575 (inactive) | -0.478 (inactive) | 0.531 (inactive)
B5 | -0.852 (inactive) | -0.183 (inactive) | 0.623 (inactive)
B6 | -0.934 (inactive) | -0.739 (inactive) | -1.82 (inactive)
B7 | 0.255 (inactive) | -0.546 (inactive) | 0.241 (inactive)
B8 | -0.934 (inactive) | -0.768 (inactive) | -0.313 (inactive)
B9 | 11 (active) | 12.3 (active) | 9.67 (active)
B10 | 1.23 | 0.312 (inactive) | 2.34
B11 | 9.91 (active) | 10.2 (active) | 11.2 (active)
B12 | -0.0785 (inactive) | 0.342 (inactive) | 0.362 (inactive)
B13 | 0.132 (inactive) | -1.38 (inactive) | -1.19 (inactive)
B14 | 0.659 (inactive) | 0.815 (inactive) | -0.795 (inactive)
B15 | 0.473 (inactive) | -1.27 (inactive) | 0.372 (inactive)
B16 | 0.267 (inactive) | 0.577 (inactive) | 0.344 (inactive)
B17 | -0.0693 (inactive) | 1.33 | 2.41
B18 | 0.334 (inactive) | -0.0874 (inactive) | -1.04 (inactive)
B19 | 0.9 (inactive) | 1.95 | 0.773 (inactive)
B20 | 0.123 (inactive) | 1.97 | -0.869 (inactive)
B21 | -1.12 (inactive) | -1.44 (inactive) | -1.22 (inactive)
B22 | 3.35 | 4.79 (active) | 6.29 (active)
B23 | 8.36 (active) | 10.4 (active) | 9.38 (active)

Sequence | furin cleavage Z-score (7.5 min) | furin cleavage Z-score (15 min) | furin cleavage Z-score (30 min)
B24 | 10.3 (active) | 11.4 (active) | 9.08 (active)
B25 | 3.98 (active) | 2.96 | 4.64 (active)
B26 | -0.962 (inactive) | 1.23 | 1.13
B27 | 3.09 | 4.94 (active) | 4.17 (active)
B28 | 0.374 (inactive) | -1.9 (inactive) | 0.196 (inactive)
B29 | -0.804 (inactive) | -0.377 (inactive) | -1.67 (inactive)
B30 | 1.03 | -1.37 (inactive) | 1.04
B31 | 0.447 (inactive) | 1.69 | 2.28
B32 | -0.489 (inactive) | 0.152 (inactive) | -1.6 (inactive)
B33 | -0.105 (inactive) | 0.526 (inactive) | -2 (inactive)
B34 | 0.382 (inactive) | 1.89 | 1.82
B35 | 4.98 (active) | 6.48 (active) | 5.71 (active)
B36 | 2.38 | 4.19 (active) | 3.35
B37 | 0.711 (inactive) | -0.0286 (inactive) | -0.582 (inactive)
B38 | 0.0621 (inactive) | -0.464 (inactive) | 0.433 (inactive)
B39 | -0.724 (inactive) | -0.493 (inactive) | 0.655 (inactive)
B40 | 7.07 (active) | 6.92 (active) | 6.54 (active)
B41 | 10.2 (active) | 7.81 (active) | 8.22 (active)
B42 | 2.04 | 2.12 | 4.39 (active)
B43 | 1.64 | 0.494 (inactive) | 0.731 (inactive)
B44 | -0.402 (inactive) | -1.89 (inactive) | -1.13 (inactive)
B45 | 0.775 (inactive) | 0.292 (inactive) | 1.12
B46 | -0.0596 (inactive) | 0.548 (inactive) | 0.765 (inactive)
